SMN2 splice up – qHTS Assay for Enhancers of SMN2 Splice Variant Expression; HEK293 SMN2-luciferase splicing reporter, luminescence, 30-36 h; Potency, µM (top dose mostly 46.1 µM), inactives show at the highest dose activity change, positive = activation, actives largely listed as activators; 2.8% of 210,000 active; also: % of control where 0% means no effect; nearly all actives have a fitted effect of over 55% in size
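qHTS luciferase splicing reporter: luminescence rises when SMN2 exon 7 is included in transfected HEK293 cells. Compound exposure lasted 30-36 h at 37C, with 4.5 mM final sodium butyrate as control, followed by a ONE-Glo read.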
p53 reactivator – qHTS assay for re-activators of p53 using a Luc reporter; H1299 p53-A138V BP100-luciferase reporter, luminescence, 24 h; Potency, µM (series often up to 92.2 µM), for the others: top-dose activity change, positive = activation, hits mostly activators; 0.063% of 320,000 active; AID 504706, 2011; also: % of control where 0% means no effect; nearly all actives have a fitted effect of over 45% in size
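H1299 (p53-null), stable ts p53-A138V + BP100-Luc; 1000 cells/well, Opti-MEM/10% FBS; cpd 4 pt, 1:5; 24 h, 37 deg C, 5% CO2; detection reagent 10 min RT; luminescence.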
Rab9 prom act – qHTS Assay for Rab9 Promoter Activators. Huh7 Rab9 promoter-luciferase reporter, luminescence, 24 h. Potency, µM (highest dose often 9.22 µM), for the others: at the top dose activation, negative = inhibition, usual class: activators. 2.8% of 320,000 active; also: % of control where 0% means no effect; nearly all actives have a fitted effect of over 60% in size
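Luminescence read-out: Huh7 cells stably expressing Rab9-luciferase, treated 24 h with compound at 37 °C, then lysed with luciferase reagent for 10 min at ambient before reading.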
FLuc counter – qHTS profiling assay for firefly luciferase inhibitor/activator using purifed enzyme and Km concentrations of substrates (counterscreen for miR-21 project); Luciferin 4-monooxygenase (Photinus pyralis), P08659; purified FLuc, Km substrates, luminescence inhibition; Potency, µM (doses to about 57.5 µM), for inactives: at the highest dose activity change, negative = inhibition, hits mostly inhibitors; 6.9% of 360,000 active; AID 588342, 2011;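 also: plate controls were vehicle for no effect and reference inhibitor for full effect; nearly all actives have a fitted effect of over 55% in size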
Target sequence (P08659 whole entry, looked up): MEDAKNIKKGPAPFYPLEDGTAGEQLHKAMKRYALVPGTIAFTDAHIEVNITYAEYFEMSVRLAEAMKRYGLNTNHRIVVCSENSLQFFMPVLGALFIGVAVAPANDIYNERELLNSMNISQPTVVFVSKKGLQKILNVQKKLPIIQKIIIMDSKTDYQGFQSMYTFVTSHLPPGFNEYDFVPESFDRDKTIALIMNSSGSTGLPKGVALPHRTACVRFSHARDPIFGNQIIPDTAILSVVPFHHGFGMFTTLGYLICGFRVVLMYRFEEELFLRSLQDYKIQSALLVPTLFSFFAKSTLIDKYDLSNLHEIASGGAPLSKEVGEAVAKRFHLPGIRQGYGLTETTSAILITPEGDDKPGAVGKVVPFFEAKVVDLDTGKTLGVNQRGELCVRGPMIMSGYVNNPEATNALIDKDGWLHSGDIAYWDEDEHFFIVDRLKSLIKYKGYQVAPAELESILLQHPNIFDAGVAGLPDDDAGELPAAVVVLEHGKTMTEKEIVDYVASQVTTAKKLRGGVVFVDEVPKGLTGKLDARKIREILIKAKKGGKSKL
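Purified P. pyralis luciferase, 10 nM final, with Km-level 10 uM D-luciferin and 10 uM ATP in 50 mM Tris acetate pH 7.5, 10 mM Mg acetate, 0.01% Tween-20, 0.05% BSA; 6-point qHTS titration about 60 µM downward; luminescence read.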
NPC1 prom act – qHTS Assay for NPC1 Promoter Activators. Huh7 NPC1 promoter luciferase reporter, 24 h. Potency, µM (top dose mostly 9.22 µM), without a hit: at the highest dose activation, actives largely listed as activators. 2.4% of 320,000 active; also: % of control where 0% means no effect; nearly all actives have a fitted effect of over 60% in size
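Compounds in DMSO were transferred onto Huh7 NPC1-luciferase reporter cells pre-incubated 2 h; after 24 h at 37 °C, Amplite reagent was dispensed and luminescence recorded 10 min later.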
ELG1 genotox – qHTS screen for small molecules that induce genotoxicity in human embryonic kidney (HEK293T) cells expressing luciferase-tagged ELG1 | HEK293T ELG1-luciferase reporter, luminescence, 16 h | 1.3% of 330,000 active | Potency, µM (doses to about 46 µM), for the others: at the top dose activity change, positive = activation, hits mostly activators; also: % of control where 0% means no effect; nearly all actives have a fitted effect of over 60% in size
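ELG1-luciferase HEK293T cells, 2,000/well; compound pinned in; 16 hr, 37 °C, 5% CO2; ONE-Glo, 30 min RT; luminescence on CCD imager.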
Starred values were filed as active, the others as inactive; ? = inconclusive; / = not tested or not shown; [ ] = dose if it differs, or a comment. An excerpt weighted towards active compounds, which were near 7.4% of everything screened. Calls follow the shape of the dose curve; as a rule, active = well fitted curve in the direction sought with a large enough effect; inconclusive = small, poorly fitted or top-dose-only effect, or another doubt; inactive = no such curve, though single readings can be large; an effect the other way counts as inactive or inconclusive. Potency is read from the fitted curve at half-maximal effect.

SMILES	SMN2 splice up	p53 reactivator	Rab9 prom act	FLuc counter	NPC1 prom act	ELG1 genotox
CCOCCCNC(=O)C(=O)Nc1c2c(nn1-c1ccc(OC)cc1)CSC2	/	/	/	-13.4%	/	/
Cc1nc2c(ccc3nc(NC(=O)c4ccc(S(=O)(=O)N(C)C)cc4)sc32)s1	18.8%	21.7%	2.1%	2.69µM*	-2.9%	2.4%
Cc1cccc(Cn2c(=O)n(CC3CCC(C(=O)N4CCOCC4)CC3)c(=O)c3sccc32)c1 (centres undefined)	/	/	/	6.1%	/	/
Oc1c(Br)cc(Cl)cc1C=Nc1ccc(N2CCOCC2)cc1	/	0.3%	-5.8%	16.9µM*	0.3%	-4.5%
COc1ccc(Nc2ncnc3ccccc23)cc1	11.2µM*	?	2.82µM*	15.1µM*	3.16µM*	13.7%
Cc1nnc(-c2ccccc2)[nH]c1=O	12.2%	0.1%	-0.8%	-5.2%	-1.5%	1.7%
Cc1cc(NC2CCCC2)n2nc(C)c(-c3ccccc3)c2n1	/	?	?	19µM*	28.8%	?
Cc1c(C(=O)NCc2cccnc2)sc2nc(-c3ccccc3)cn12	/	5.7%	?	23.9µM*	23.1%	?
COc1ccc(-c2cc(-c3ccccc3)n[nH]2)c(O)c1	12.6µM*	?	2.24µM*	6.01µM*	?	8.2µM*
CC1CCCC(C)N1C(=O)c1cc(-c2ccc(Cl)c(Cl)c2)on1 (centres undefined)	26.9%	14.4%	?	12µM*	?	12.9%
COc1ccc(NC(=O)O/N=C/c2ccncc2)cc1	-7.8%	0.2%	17.4%	?	16.2%	14.4%
Cc1ccc2cccc(NC(=O)c3ccc(-c4cccc(Cl)c4)o3)c2n1	-1.9%	/	/	-4.7%	/	/
CCOc1ccc(CCNCc2c(C(=O)O)c(C)n(Cc3ccccc3F)c2C)cc1	2.6%	/	/	-9.3%	/	/
Cc1ccc(-c2cnc3ccccc3n2)cc1C	/	?	23.2%	0.536µM*	?	?
COc1ccc(/C=C/C(=O)c2cc(Cl)ccc2O)c(OC)c1	/	6.8%	21.9%	10.7µM*	?	2.6%
O=C(Nc1ccccc1N1CCOCC1)c1ccc2ccccc2c1	/	25.6%	3.3%	10.7µM*	8.0%	-4.4%
Cc1ccc(S(=O)(=O)N(C)C)cc1NC(=O)COc1ccc(-c2nnco2)cc1	/	2.0%	-1.8%	16.9µM*	-5.6%	-2.5%
O=C(O)c1ccc(-c2nc(-c3ccccc3Cl)cs2)cc1	17.8µM*	-5.8%	?	16.9µM*	?	?
CCOC(=O)c1nc2ccccc2s1	-17.0%	?	14.6%	13.5µM*	9.3%	?
Cc1ccc(-n2ncc3c(Nc4ccc(Oc5ccccc5)cc4)ncnc32)c(C)c1	/	/	/	-1.9%	/	/
CN(C)CCCNCC(=O)c1c(-c2ccccc2)n(C)c2ccccc12	/	-11.1%	-2.7%	-1.6%	-0.2%	-1.6%
COc1ccccc1/C=N\N=C(\N)c1ccccn1	15.8µM*	?	2.24µM*	6.75µM*	?	?
COc1ccc(CCNc2cc(C)nc3c(-c4ccccc4)cnn23)cc1OC	-28.8%	?	-0.9%	-7.5%	-0.4%	-5.1%
CC(=O)c1cccc(NC(=S)NC(=O)c2cccc(C)c2)c1	15.8µM*	?	3.16µM*	4.26µM*	?	?
O=C(COC(=O)C1CCCCC1)Nc1ccccc1OC(F)F	0.8%	0.5%	-3.4%	23.9µM*	-3.7%	0.3%
SMILES	SMN2 splice up	p53 reactivator	Rab9 prom act	FLuc counter	NPC1 prom act	ELG1 genotox
O=C(Nc1ccc(-c2ccc3nncn3n2)cc1)C1CCCC1	?	3.1%	14.0%	19µM*	7.1%	-3.2%
Cc1c(C)n(CCO)c2ncnc(Nc3ccc(F)cc3)c12	/	0.2%	?	19µM*	24.7%	?
CC(=O)Nc1ccc(S(=O)(=O)Nc2nc3ccccc3nc2Nc2ccc3ccccc3c2)cc1	?	28.7%	1.3%	9.53µM*	-1.1%	-0.6%
COc1ccc(Cc2nc3ccc(C(=O)N4CCCC4)cc3o2)cc1	/	?	2.24µM*	13.5µM*	3.16µM*	?
O=C(NC(=S)/C(=C1\CCCCCN1)[N+](=O)[O-])c1ccccc1	/	25.4%	/	/	/	0.231µM*
COc1ccc(C(=O)NCC(c2cccnc2)N2CCc3ccccc32)cc1 (centres undefined)	/	/	/	-8.3%	/	/
CC(CCn1cccn1)NC(=O)c1cc(COc2ccc(F)cc2Cl)on1 (centres undefined)	/	-0.3%	2.4%	16.9µM*	-1.5%	1.3%
Cc1cc(Br)ccc1NC(=O)CCSc1ccccc1	1.3%	2.5%	5.4%	2.1%	1.3%	0.6%
O=C(Nc1ccc(-c2csnn2)cc1)C(Cl)(Cl)Cl	/	2.1%	0.2%	-19.1%	4.2%	0.2%
COc1ccc(CCn2nnnc2C2(c3ccc(C)cc3)CC2)cc1	/	/	-11.2%[46.1 µM]	/	-1.9%[46.1 µM]	/
Cc1ccc(C2=C(O)c3ccccc3C(=O)C2=O)cc1	/	-3.2%	4.3%	?	-0.9%	-2.8%
CCCn1nc(C(=O)Nc2ccc(S(=O)(=O)Nc3nccs3)cc2)c2ccccc2c1=O	7.94µM*	-10.1%	-0.9%	-1.1%	-1.9%	-1.1%
Cc1nc2c(ccc3nc(NC(=O)Cc4ccccc4)sc32)s1	?	?	?	23.9µM*	25.3%	18.2%
CNCc1ccccc1Sc1cc(O)ccc1O	-14.2%	-21.4%	-1.1%	9.53µM*	7.4%	7.1%
COc1ccc(N2C(=O)CSC23C(=O)N(CC(=O)NCc2ccccc2)c2ccccc23)cc1 (centres undefined)	/	/	/	-1.4%	/	/
Cc1ccc(NC(=O)CN2C(=O)NC(Cc3ccccc3)C2=O)cc1Cl (centres undefined)	/	-2.6%	-2.5%	1.8%	-1.9%	-0.2%
CN(C(=O)C1CCC1C(=O)O)c1nc(-c2ccc(Cl)s2)cs1 (centres undefined)	/	9.5%	-2.3%	?	3.5%	2.4%
N#C/C(=C\c1ccc(-c2ccc(C(=O)O)cc2)o1)C(=O)Nc1ccc(F)cc1	/	24.8%	?	2.39µM*	?	2.3%
COc1ccc(OCC(=O)OCC(=O)N2C(C)CCCC2C)cc1 (centres undefined)	/	0.8%	-3.8%	0.1%	0.2%	-1.2%
Cc1ccc(NC(=O)OCc2cc(-c3ccccc3)on2)cc1	20.2%	16.9%	18.7%	?	14.2%	14.9%

Bioassay records as filed in PubChem.
